Measured values published in PubChem BioAssay AID1035470 (Broad Institute, 2014).
Hit rate of the full screen: of about 1,800 compounds, fewer than 10 were called active. Not shown: some 16% with an inconclusive outcome.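 The calls were made as follows: active = compound lowering the normal-ribosome reporter at least twice as much as the humanized-ribosome reporter, growth loss under a set limit; inconclusive = no clear call, values can overlap the other calls; inactive = the rest.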 The list is a sample of the results. Potency and affinity values are given separately.

Test: E. coli strain growth, wild-type against G2058 humanized RFP mutant – G2058 mutant RFP vs wild-type GFP, cherry-pick, two tests, dose response (AID 1035470)
Conditions: E. coli WT-GFP vs G2058-humanized RFP, fluorescence, 24 h; series mostly up to 50 µM; activity change, negative = inhibition: at the top concentration

Activity change, negative = inhibition, inactive:
COC(=O)CNC(=O)COC(=O)c1ccc(Cl)nc1 26.5
CC(OC(=O)CCc1nc2ccccc2c(=O)[nH]1)C(=O)c1ccc(Br)cc1 (configuration not stated) 1.11
C(=C/c1nccc2c1[nH]c1ccccc12)/c1ccc2c(c1)OCO2 -9.87
O=C(Nc1cc(S(=O)(=O)N2CCOCC2)ccc1N1CCOCC1)c1ccc([N+](=O)[O-])s1 -15.8
Cc1cc(Br)cn2c(Cc3cccc(Cl)c3)c(-c3ccco3)nc12 -8.14
Cc1nc2ccccn2c1C(=O)Nc1ccc(Cl)cc1 5.9
COC(=O)c1ccc(CSc2nc3ccccc3s2)o1 -11
C[C@@H]1CCCCO[C@@H](CN(C)C(=O)CCCN(C)C)[C@H](C)CN([C@@H](C)CO)C(=O)c2cc(NC(=O)Nc3cccc4ccccc34)ccc2O1 31.3
Cc1nc(Nc2ccccc2)sc1C(=O)Nc1ccccc1 -26.5
Cn1c(=O)c2c(ncn2CC(O)CNc2ccc(F)cc2)n(C)c1=O (configuration not stated) -11.4
CC1Cc2cc(S(=O)(=O)N3CCN(c4cccc(Cl)c4)CC3)ccc2N1C(=O)C1CC1 (configuration not stated) -12.6
Nc1ccccc1C#CC(=O)c1ccccc1 -20.3
Cn1cc(CN2CCCC(C(=O)c3cccs3)C2)c(-c2cccc(Cl)c2)n1 (configuration not stated) -5.45
CC(=O)N1c2c(cc(Br)cc2S(=O)(=O)N2CCCCC2)CC1C (configuration not stated) -1.15
CC(OC(=O)COc1ccccc1)C(=O)NC1CCCC1 (configuration not stated) -8.33
O=C(CCNC(=O)c1ccco1)Nc1cccc(Br)c1 -16.9
CC1(C)CC2CC(C)(CN2c2ncnc3ccccc23)C1 (configuration not stated) -16.7
CS(=O)(=O)N(CC(=O)N1CCc2ccccc2C1)c1cccc(Br)c1 -13
O=S(=O)(NCc1cc(-c2ccccc2)no1)c1ccccc1Cl -13.4
CC(=O)c1ccc(-c2cccc([C@H]3[C@@H]4C=CC[C@@H](C)[C@@H]4C(=O)N3Cc3ccccc3)c2)cc1 -7.13
O=C(NC1CCCCC1)C(c1cccc2ccccc12)n1c(=O)c(-c2ccco2)nc2ccccc21 (configuration not stated) -10.3
CC(C)(C)CC(=O)NCCc1csc(-c2ccccc2)n1 1.87
Cc1cccc(NC(=O)CN(C)S(=O)(=O)c2cccs2)c1 -12.2
Cc1ccc2oc(C(=O)N(C)Cc3ccc(C)o3)c(C)c2c1 -5.54
O=C(NCc1cccnc1)C1CCN(S(=O)(=O)c2cc([N+](=O)[O-])ccc2Cl)CC1 -18.9
COc1ccc(CNC(=O)c2sc3nc4c(c(C(F)(F)F)c3c2N)CCC4)cc1OC -15.1
CSc1ccccc1OCc1cc(C(=O)N(C)Cc2nonc2C)no1 -7.56
O=C1Nc2ccc(F)cc2C12Nc1ccccc1-c1nnc(SCc3ccccc3)nc1O2 (configuration not stated) -11.2
COc1cccc(NC2=Nc3cccc4cccc2c34)c1 -20.4
COCc1nnc(NC(=O)c2ccc(S(=O)(=O)N3CCCC3)cc2)o1 -10.3
O=C(COc1cccc2c1CCN(Cc1ccc(Br)cc1)C2=O)N1CCOCC1 -5.18
Cc1cccc(OCc2nc(C#N)c(N3CCCC3)o2)c1 5.24
Cc1onc(-c2c(Cl)cccc2Cl)c1C(=O)Nc1ccc(Cl)cn1 -0.987
NS(=O)(=O)c1ccc(NC(=O)CCC(=O)O)cc1 23.6
Cc1ccc(NC(=O)C[n+]2cc(-c3ccccc3)n3c2CCC3)cc1 12.5
Cc1ccc(S(=O)(=O)Nc2ccc3c(c2)C(=O)N([C@@H](C)CO)C[C@@H](C)[C@H](CN(C)C(=O)c2ccccc2)OCCCC[C@@H](C)O3)cc1 0.461
COc1ccc(NC(=O)Nc2cccc3c2O[C@@H](CN(C)S(=O)(=O)c2ccc(Cl)cc2)[C@H](C)CN([C@@H](C)CO)C3=O)cc1 2.46 [at 26 µM]
O=C1c2ccccc2C(=O)N1CCc1c[nH]c2ccccc12 -10.9
CC(=O)Cc1cc(O)c2ccccc2c1OC(=O)c1ccc(Br)cc1 -5.75
COc1ccc(CC(=O)NC(C)c2ccc3ccccc3c2)cc1 (configuration not stated) -2.81
Fc1ccc(Br)cc1SCCc1ccncc1 -17.4
C[C@@H]1CCCCO[C@@H](CN(C)C)[C@H](C)CN([C@@H](C)CO)C(=O)c2cc(NC(=O)Nc3cccc4ccccc34)ccc2O1 17.4
Cc1onc(-c2ccccc2)c1C(=O)Oc1ccccc1 -2.9
COC(=O)c1ccc2nc(-c3ccc(OC)c(OC)c3)c(Cc3ccc(C)cc3)n2c1 -12
COc1ccc(C(=O)NCCC2=CCCCC2)cc1[N+](=O)[O-] -2.38
C[C@H]1CN([C@@H](C)CO)C(=O)CCCn2nncc2CO[C@@H]1CN(C)Cc1ccccc1C(F)(F)F -15.1
COc1ccc(N2C(=O)C3C(c4ccc(C(=O)O)cc4)NC(Cc4ccccc4)(C(=O)O)C3C2=O)c([N+](=O)[O-])c1 (configuration not stated) 5.02
Cc1ccc2nc(-c3ccc(Cl)cc3)c(Cc3ccccc3C(F)(F)F)n2c1 11.2
COc1ccc2cc(CO)c3cc(OC)c(OC)cc3c2c1 -16.3
CC(C)(C)NC(=O)C(c1ccncc1)N(Cc1ccc(F)cc1)C(=O)c1ccc(-c2ccccc2)[nH]1 (configuration not stated) -0.988
Cc1noc(C)c1NC(=O)N(C)C[C@H]1OCCCC[C@@H](C)Oc2ccc(NC(=O)Nc3cccc4ccccc34)cc2C(=O)N([C@@H](C)CO)C[C@H]1C 2.78
Cn1c(CCN2CCOCC2)nc2cc(NC(=O)c3cccs3)ccc21 24.4
COc1ccccc1C(C(C(=O)c1ccccc1)N1CCOCC1)N1CCOCC1 (configuration not stated) -8.67
Cc1cccc(-c2ccc([C@H]3[C@@H](CO)N4CCCCN(S(=O)(=O)c5ccccc5C)C[C@H]34)cc2)c1 -14.4
CCc1cc(CN2CCOCC2)c(NC(=O)c2ccccc2)s1 -6.48
COc1ccccc1CC(=O)NCCc1c[nH]c2ccccc12 3.23
Cn1c(=O)n(C)c2cc([N+](=O)[O-])c(N3CCN(C(=O)c4cccc(F)c4)CC3)cc21 -10.1
O=C(CSCc1ccc(Br)cc1)NCc1ccccn1 -9.31
Cc1ccc(CCN2C(=O)c3ccccc3C2C(=O)NCc2cccnc2)cc1 (configuration not stated) -2.74
CS(=O)(=O)c1ccc(Cl)c(NC(=O)COC(=O)c2c(Cl)cccc2Cl)c1 -18.7
COCC#Cc1ccc2c(c1)O[C@H](CN(C)C(=O)c1ccccc1)[C@@H](C)CN([C@H](C)CO)S2(=O)=O -19
Cc1noc(C)c1NC(=O)Nc1ccc2c(c1)C(=O)N([C@H](C)CO)C[C@H](C)[C@H](CN(C)C(=O)Nc1ccc3c(c1)OCO3)OCCCC[C@H](C)O2 15
